Pf growth 48h – P. falciparum growth inhibition at 48 hours (one generation). 310,000 compounds, 5.9% hits. Potency, µM (doses to about 28.7 µM), for inactives: top-dose activity change, negative = inhibition, usual class: inhibitors. P. falciparum luciferase growth in erythrocytes, 48 h. AID 504832; further: potency means the concentration at half of the fitted maximal effect; on the % scale 0 is the no-effect control and ±100 the full control effect
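Cell-based growth assay: transgenic P. falciparum expressing firefly luciferase, cultured in red cells within RPMI 1640 containing 0.5% w/v Albumax, 24 mM bicarbonate and gentamycin. A drop in luciferase activity indicates inhibition.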
CHX counter – affects cycloheximide protein synthesis inhibition readout, counter-screen; cell reporter, cycloheximide protein synthesis inhibition counterscreen; max response, %; 300,000 compounds, 12% hits; AID 2314; in the data active means max response mostly above about 13%, no sharp cut-off; inactive means mostly below about 14%; further: read at 38.3 µM for the half of the compounds with a filed dose; 0% is about no effect
HCV inhibitor – inhibitors of hepatitis C virus infection; Huh7.5.1 HCVcc-Cre infection, luciferase reporter, 44 h; Potency, µM (highest dose often 41.8 µM), without a hit: at the top dose activity change, negative = inhibition, hits mostly inhibitors; 340,000 compounds, 3.4% hits; further: potency means the concentration at half of the fitted maximal effect; on the % scale 0 is the no-effect control and ±100 the full control effect
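Infectious HCV cell culture screen: compound-treated cells (1,000/well, pre-plated 4 h) are infected with HCVcc-Cre at roughly 0.5 moi and grown 44 h. Infection is quantified by luciferase signal after 15 min substrate incubation at room temperature.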
Shiga toxin inh – Shiga toxin inhibition. Vero cells, Shiga toxin protein synthesis inhibition reporter. 290,000 compounds, 9.2% hits. AID 2315. inhibition, % at 38.7 µM; in the data active means inhibition mostly above about 28%, no sharp cut-off; inactive means mostly below about 43%; further: 0% is about no effect
HCMV antiviral – human cytomegalovirus inhibition; HFF cells, HCMV-luciferase reporter, 72 h; active compounds read low; activity change, negative = inhibition, % at 57.5 µM; 410,000 compounds, 4.5% hits; in the data active means activity change below about -60%; inconclusive means no clear call, values can overlap the other calls; inactive means above about -39%; further: on the % scale 0 is the no-effect control and ±100 the full control effect
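Human foreskin fibroblasts infected with luciferase-reporter HCMV at MOI 1 PFU/cell, compounds at two doses. Luciferase measured 72 h post infection; normalized to buffer-only basal and Salinomycin (10uM) controls.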
Pf growth 96h – inhibits malaria parasite growth, 96 h; 320,000 compounds, 6.9% hits; AID 504834; P. falciparum luciferase reporter growth, 96 h; Potency, µM (highest dose often 28.7 µM), for inactives: top-dose activity change, negative = inhibition, usual class: inhibitors; further: potency means the concentration at half of the fitted maximal effect; on the % scale 0 is the no-effect control and ±100 the full control effect
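96 h incubation, 37 C, 5% CO2, of luciferase-reporter P. falciparum-infected RBCs (2% hematocrit, 0.05% parasitemia final) with test compounds; endpoint luminescence.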
The depositor's hits bear a star; ? = inconclusive; . = no result shown; ! = not confirmed by another sample. In the library only some 21% were active in any assay of this set; here they are far more common. Unless noted, the call rests on the fitted dose curve; in most records, active means well fitted inhibition curve with a large enough effect; inconclusive means small, poorly fitted or top-dose-only effect, or another doubt; inactive means no such curve, though single readings can be large or run the other way.

SMILES	Pf growth 48h	CHX counter	HCV inhibitor	Shiga toxin inh	HCMV antiviral	Pf growth 96h
COc1cccc(NC(=O)CSc2nc(-c3ccccc3)nc3c2Cc2cc(Cl)ccc2O3)c1	.	.	.	.	8	.
O=C(NC1CCCC1)c1n[nH]c2ccccc12	11%	43*	13%	54	9	48%
NC(=O)[C@@H]1CCCN1C(=O)c1cc(COc2ccc(F)cc2F)on1	62%	21	5%	19	-17	54%
CCCS(=O)(=O)c1cnc(C2COc3ccccc3O2)nc1N (centres undefined)	22%	-2	5%	-3	-88*	111%
Cc1cc(Cl)ccc1OCCCC(=O)NNC(=O)c1ccccc1O	-16%	.	?	.	-7	30%
Cc1cccc(-c2nnc(N)s2)c1	13%	7	10%	21	54	63%
CCOc1ccccc1NS(=O)(=O)c1c(-c2ccc(C)cc2)csc1C(=O)OC	.	.	.	.	13	.
CCCC1(C(=O)OC)NC(c2ccc(OC)c(OC)c2)C2C(=O)N(c3cccc(C(C)=O)c3)C(=O)C21 (centres undefined)	?	1	5%	-4	13	-34%
O=C(Nc1nnc(-c2ccncc2)o1)c1ccc(Br)s1	?	35	?	36	-13	?
COc1ccccc1-c1nnc(SCC(=O)Nc2ccccc2F)o1	.	.	.	.	110	.
N#Cc1ccsc1NC(=O)CSc1nnc(-c2ccccc2)o1	10%	31*	-12%	87*	142	.
CCN(CC)c1ccc(C(=O)OCC(=O)Nc2sccc2C#N)cc1	52%	27*	?	39*	13	36%
Nc1nnc(SCC(=O)Nc2cccc(F)c2)s1	.	.	.	.	6	.
Cc1ccc(NC(=O)Cn2cnc3c(cnn3C(C)(C)C)c2=O)cc1	-7%	10	5%	-7	6	?
COc1cc(OC)cc(C(=O)Nc2c(C)nn(-c3ccccc3)c2C)c1	2%	-3	5%	-18	-19	5%
CCOC(=O)[C@]12Cc3cc(C)ccc3[C@H]1N(C1CCCCC1)C(=O)c1cc(OC)ccc12	.	.	.	.	-104*	.
CCCc1n(CC(O)COCC2CC=CCC2)c2ccccc2[n+]1C (centres undefined)	?	1	-21%	-18	-37	35%
CSCCC(NC(=O)COc1ccccc1)C(=O)NCCOc1ccc(C)cc1 (centres undefined)	-9%	-2	-11%	-10	1	?
CCCCn1c(N)c(N(CCOC)C(=O)COC(=O)COc2ccccc2C#N)c(=O)[nH]c1=O	49%	.	17%	.	3	25%
O=C(Nc1ccc(F)cc1)Nc1ccc(N2CCOCC2)c2nonc12	17%	18*	?	38	21	0%
CC1=NN(C(=O)CSCc2ccccc2)C(O)(c2ccc(Cl)cc2)C1 (centres undefined)	-28%	-2	3%	-5	36	12µM*
C[S@@](=O)CCCCN=C=S	.	57*	.	-12	.	.
CCCCC[C@@H](C)N1C[C@@H](COCc2ccccc2)Oc2cc(N3CC[C@H](N(C)C)C3)ccc2S1(=O)=O	.	.	.	.	-63*	.
Fc1cccc(F)c1/C=N/N1CCOCC1	16%	19	13%	17	104	-1%
CC1=NN(c2ccccc2)C(=O)C1N=Nc1ccc(S(N)(=O)=O)cc1 (centres undefined)	?	1	16%	-3	25	-10%
SMILES	Pf growth 48h	CHX counter	HCV inhibitor	Shiga toxin inh	HCMV antiviral	Pf growth 96h
Cc1cc(C(=O)NCc2ccccc2F)cs1	41%	16*	4%	34	15	6%
CC(C)CC(N)c1csc(Nc2ccc(C(=O)NCCCO)cn2)n1 (centres undefined)	.	.	.	.	-8	.
Cn1c(=O)n(C)c2cc(NC(=O)c3cc4ccccc4o3)ccc21	8%	33*	?	89*	15	?
Nc1nc(Nc2ccccc2F)sc1C(=O)c1ccccc1	3%	50*	?	57*	75	17%
CSc1nc(Oc2ccc3ccccc3c2)c2ccccc2n1	10µM*	3	?	21	-5	?
O=C(N/N=C/c1ccccc1[N+](=O)[O-])c1cnccn1	86%	31*	-6%	91*	8	125%
Cc1ccc(NC(=O)COC(=O)C2COc3ccccc3O2)cc1 (centres undefined)	-21%	.	23%	.	9	-20%
CCCCCn1c(=O)c(C(=O)NCCc2ccccc2)c(O)c2ccccc21	15µM*	-1	?	.	-10	5.9µM*
Cc1ccc(-c2cc(=O)c3cc(C)ccc3[nH]2)cc1	-6%	43*!	?	59*!	0	?
Nc1nc(-c2ccccc2)c(C(=O)Nc2ccccc2)s1	-2%	0	-6%	-9	-61*	25%
CC(=O)c1cc2c(cc1NC(=O)c1cnn(-c3ccc(C)cc3)c1-n1cccc1)OCO2	.	.	.	.	-31	.
O=C(Nc1ccc2nc[nH]c2c1)c1ccco1	81%	30*	2%	71*	23	135%
CCOC(=O)c1c(C)[nH]c(C(=O)OCC(=O)Nc2cc(C)nn2-c2ccccc2)c1C	?	.	?	.	-17	?
NCCCCCc1nnc(SCc2ccc(F)cc2)o1	.	.	.	.	-13	.
Cc1c(CCCC(=O)O)sc(N)c1C(=O)c1cccc(C(F)(F)F)c1	.	.	.	.	-14	.
Cc1cc(C)cc(-n2ccn(CC(=O)NCCc3ccccc3)c(=O)c2=O)c1	-1%	11	8%	-6	-9	1%
Brc1ccc(C2=CC(c3ccco3)n3nnnc3N2)cc1 (centres undefined)	25%	16*	20%	57*	28	11%
COc1ccc(-c2nnc(NC(=O)C3CCCN3S(=O)(=O)c3cccs3)o2)cc1 (centres undefined)	11%	.	16%	.	7	39%
C=CCn1c(=S)[nH]c2sc3c(c2c1=O)CCC3	-12%	-1	-9%	18	-12	?
c1ccc(N=P(c2nc3ccccc3o2)(N2CCOCC2)N2CCOCC2)cc1	41%	23*	0%	33*	7	24%
CC(C)Sc1cc(N2CCCC2)nc(-c2ccc(F)cc2)n1	13µM*	7	-25%	-6	-18	?

Screening data from PubChem.
